The text below walks through data of the supplement of paper PMC10849652.

Targets with a hit are over-represented here; the source holds about 7,900 in all. About 0.6% of all pairs of compound and target were hits. A number with no mark means an inactive call.

UniProt Q7Z7N9, sequence (Q7Z7N9 whole entry, looked up): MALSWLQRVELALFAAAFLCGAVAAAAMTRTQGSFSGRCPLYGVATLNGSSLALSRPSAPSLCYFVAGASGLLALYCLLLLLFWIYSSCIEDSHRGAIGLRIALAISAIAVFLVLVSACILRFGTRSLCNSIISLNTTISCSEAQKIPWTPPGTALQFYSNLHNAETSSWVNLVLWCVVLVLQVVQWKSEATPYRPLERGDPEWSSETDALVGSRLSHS
UniProt Q9NQ34, sequence (Q9NQ34 whole entry, looked up): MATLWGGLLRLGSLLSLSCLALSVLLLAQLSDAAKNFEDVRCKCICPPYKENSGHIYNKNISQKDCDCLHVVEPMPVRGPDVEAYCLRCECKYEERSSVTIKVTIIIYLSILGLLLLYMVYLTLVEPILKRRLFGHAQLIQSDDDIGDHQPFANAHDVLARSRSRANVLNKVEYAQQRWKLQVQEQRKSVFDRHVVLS
UniProt Q9BQB6, sequence (Q9BQB6 whole entry, looked up): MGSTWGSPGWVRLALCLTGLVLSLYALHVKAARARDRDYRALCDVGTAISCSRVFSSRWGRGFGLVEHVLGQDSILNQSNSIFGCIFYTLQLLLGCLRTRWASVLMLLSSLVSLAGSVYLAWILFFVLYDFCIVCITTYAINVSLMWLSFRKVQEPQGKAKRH
UniProt Q9UK41, sequence (Q9UK41 whole entry, looked up): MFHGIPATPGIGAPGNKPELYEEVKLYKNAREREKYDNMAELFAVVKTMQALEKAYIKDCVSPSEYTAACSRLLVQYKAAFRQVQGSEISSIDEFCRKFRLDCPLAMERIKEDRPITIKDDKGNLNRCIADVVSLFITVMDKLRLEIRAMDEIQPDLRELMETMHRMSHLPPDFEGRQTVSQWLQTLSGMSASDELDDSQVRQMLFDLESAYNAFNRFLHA
UniProt Q9Y6I4, sequence (Q9Y6I4 whole entry, looked up): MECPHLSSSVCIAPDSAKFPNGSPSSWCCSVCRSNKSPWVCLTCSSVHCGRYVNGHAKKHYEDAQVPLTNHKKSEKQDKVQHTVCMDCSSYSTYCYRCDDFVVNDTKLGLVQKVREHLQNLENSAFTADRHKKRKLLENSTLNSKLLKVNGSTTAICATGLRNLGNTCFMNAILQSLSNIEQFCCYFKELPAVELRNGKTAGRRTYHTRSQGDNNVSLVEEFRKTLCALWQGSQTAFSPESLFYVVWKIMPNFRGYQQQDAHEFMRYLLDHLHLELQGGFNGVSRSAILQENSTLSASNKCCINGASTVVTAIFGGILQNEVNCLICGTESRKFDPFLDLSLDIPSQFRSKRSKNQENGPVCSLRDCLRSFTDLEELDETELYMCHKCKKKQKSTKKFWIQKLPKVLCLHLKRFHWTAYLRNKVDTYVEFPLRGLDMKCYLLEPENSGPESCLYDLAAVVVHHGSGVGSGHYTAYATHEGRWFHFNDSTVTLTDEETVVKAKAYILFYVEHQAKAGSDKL
UniProt Q15906, sequence (Q15906 whole entry, looked up): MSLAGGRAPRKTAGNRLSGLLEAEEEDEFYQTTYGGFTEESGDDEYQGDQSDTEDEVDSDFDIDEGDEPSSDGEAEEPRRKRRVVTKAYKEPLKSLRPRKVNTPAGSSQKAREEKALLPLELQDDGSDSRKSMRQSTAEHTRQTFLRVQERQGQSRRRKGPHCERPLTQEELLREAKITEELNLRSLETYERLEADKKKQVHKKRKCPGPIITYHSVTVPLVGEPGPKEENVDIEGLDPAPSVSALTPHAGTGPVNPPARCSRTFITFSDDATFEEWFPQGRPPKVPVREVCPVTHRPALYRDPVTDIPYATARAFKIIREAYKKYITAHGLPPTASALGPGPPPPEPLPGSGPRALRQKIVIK
UniProt P61960, sequence (P61960 whole entry, looked up): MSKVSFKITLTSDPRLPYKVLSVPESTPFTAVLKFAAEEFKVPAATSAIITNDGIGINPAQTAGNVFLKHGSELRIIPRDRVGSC
UniProt Q5BJH2, sequence (Q5BJH2 whole entry, looked up): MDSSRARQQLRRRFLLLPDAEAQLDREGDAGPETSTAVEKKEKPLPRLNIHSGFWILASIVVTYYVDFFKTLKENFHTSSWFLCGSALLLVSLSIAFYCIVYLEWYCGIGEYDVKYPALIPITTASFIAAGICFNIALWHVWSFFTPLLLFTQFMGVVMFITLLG
UniProt Q9BZM6, sequence (Q9BZM6 whole entry, looked up): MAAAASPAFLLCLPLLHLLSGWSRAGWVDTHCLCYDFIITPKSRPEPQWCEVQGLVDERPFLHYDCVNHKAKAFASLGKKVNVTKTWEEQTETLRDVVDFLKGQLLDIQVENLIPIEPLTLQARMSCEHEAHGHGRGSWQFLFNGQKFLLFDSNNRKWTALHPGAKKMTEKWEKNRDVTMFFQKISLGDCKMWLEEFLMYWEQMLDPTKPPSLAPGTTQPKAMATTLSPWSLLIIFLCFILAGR
UniProt Q9H4A3, sequence (Q9H4A3 whole entry, looked up): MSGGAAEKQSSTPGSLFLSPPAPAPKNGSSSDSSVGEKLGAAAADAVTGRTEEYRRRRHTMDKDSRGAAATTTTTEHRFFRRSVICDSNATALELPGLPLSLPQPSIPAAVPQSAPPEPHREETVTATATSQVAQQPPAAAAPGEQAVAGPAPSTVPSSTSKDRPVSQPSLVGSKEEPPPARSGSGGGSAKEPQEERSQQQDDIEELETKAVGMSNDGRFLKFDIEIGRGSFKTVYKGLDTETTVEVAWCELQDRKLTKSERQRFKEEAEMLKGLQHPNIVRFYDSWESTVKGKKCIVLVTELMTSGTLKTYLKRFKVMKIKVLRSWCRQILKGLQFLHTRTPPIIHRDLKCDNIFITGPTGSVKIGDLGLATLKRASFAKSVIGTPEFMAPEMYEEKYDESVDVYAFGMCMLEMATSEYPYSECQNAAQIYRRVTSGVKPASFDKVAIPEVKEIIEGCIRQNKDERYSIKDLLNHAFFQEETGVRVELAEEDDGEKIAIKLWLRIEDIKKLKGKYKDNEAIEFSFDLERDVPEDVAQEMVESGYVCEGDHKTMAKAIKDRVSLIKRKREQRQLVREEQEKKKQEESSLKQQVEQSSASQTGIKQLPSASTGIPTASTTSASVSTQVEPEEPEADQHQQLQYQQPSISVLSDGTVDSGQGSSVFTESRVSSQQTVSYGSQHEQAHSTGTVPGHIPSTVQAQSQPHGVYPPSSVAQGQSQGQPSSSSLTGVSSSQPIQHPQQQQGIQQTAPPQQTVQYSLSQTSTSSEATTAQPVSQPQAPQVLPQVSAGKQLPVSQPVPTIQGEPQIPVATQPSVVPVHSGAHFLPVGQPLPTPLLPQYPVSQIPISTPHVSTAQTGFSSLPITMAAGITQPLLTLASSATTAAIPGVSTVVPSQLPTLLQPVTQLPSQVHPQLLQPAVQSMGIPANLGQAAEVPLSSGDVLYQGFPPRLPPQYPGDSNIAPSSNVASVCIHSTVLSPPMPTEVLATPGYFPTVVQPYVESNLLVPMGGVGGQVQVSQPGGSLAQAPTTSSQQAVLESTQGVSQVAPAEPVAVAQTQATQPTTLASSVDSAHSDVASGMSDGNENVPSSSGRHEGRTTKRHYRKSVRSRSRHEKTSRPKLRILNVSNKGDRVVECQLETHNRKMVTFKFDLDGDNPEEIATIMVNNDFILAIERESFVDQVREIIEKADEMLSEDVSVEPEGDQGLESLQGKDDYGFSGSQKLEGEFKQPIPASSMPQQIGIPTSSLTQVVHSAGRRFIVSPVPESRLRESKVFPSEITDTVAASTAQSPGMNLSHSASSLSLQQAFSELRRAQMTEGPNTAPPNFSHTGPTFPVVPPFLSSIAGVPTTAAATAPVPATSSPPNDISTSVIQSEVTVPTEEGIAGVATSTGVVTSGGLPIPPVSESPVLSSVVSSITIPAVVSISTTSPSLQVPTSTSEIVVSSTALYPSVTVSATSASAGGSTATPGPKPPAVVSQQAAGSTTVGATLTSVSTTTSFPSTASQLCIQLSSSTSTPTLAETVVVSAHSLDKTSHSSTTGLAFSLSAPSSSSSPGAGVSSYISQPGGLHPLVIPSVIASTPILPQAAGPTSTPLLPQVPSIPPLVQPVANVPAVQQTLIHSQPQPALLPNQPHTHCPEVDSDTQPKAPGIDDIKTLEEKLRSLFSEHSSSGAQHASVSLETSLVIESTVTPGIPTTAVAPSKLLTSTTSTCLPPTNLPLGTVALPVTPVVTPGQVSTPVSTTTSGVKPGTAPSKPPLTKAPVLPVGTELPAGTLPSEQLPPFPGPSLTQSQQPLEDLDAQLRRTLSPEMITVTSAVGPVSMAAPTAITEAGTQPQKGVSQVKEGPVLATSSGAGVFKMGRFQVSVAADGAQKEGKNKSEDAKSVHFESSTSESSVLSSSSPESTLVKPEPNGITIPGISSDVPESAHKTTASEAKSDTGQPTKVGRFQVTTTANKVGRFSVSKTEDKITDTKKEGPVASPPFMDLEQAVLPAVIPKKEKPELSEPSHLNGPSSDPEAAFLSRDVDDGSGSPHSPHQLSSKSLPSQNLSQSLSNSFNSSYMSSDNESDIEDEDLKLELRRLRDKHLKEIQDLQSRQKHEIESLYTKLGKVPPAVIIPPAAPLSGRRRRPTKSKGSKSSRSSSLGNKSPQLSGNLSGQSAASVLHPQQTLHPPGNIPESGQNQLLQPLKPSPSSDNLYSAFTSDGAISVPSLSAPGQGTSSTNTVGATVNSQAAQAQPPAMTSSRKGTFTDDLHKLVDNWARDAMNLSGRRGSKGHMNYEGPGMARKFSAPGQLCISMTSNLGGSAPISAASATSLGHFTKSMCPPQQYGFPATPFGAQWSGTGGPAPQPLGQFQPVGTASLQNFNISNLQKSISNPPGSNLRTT
UniProt A6NIH7, sequence (A6NIH7 whole entry, looked up): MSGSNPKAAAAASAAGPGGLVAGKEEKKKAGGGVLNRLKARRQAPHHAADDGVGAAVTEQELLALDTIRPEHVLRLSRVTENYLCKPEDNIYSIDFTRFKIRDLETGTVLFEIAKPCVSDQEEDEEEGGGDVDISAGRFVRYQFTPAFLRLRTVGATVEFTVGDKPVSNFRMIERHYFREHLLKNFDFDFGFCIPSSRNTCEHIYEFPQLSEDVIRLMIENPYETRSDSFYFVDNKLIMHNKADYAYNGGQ

Compound in the assay: CC1=CC=C(C=C1)SC2=C3C=C(SC3=CN=C2)C(=O)N
The assay is described as follows: log2 fold change, soluble protein after heating vs DMSO (PISA); higher = thermal stabilisation; K562 cells, 10 uM, 30 min; active = over 0.2 and 3.5 SD of the protein, either way, in both replicates (recomputed). The gist of the method:
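Thermal stability values are relative to control samples and come from duplicates. They are expressed as log2 fold changes. For measurement, K562 cells (2×10^6 cells/mL) received 10 μM compound for 30 min, and aliquots were heated for 3 min over 48°C-58°C, pooled, and extracted at 4°C in PBS with 0.5% NP-40. Soluble protein, the supernatant after 21,000xg for 90 min, was quantified by TMTpro 16plex LC-MS/MS with equalised channel sums.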
For VPS11 (UniProt Q9H270), the log2 fold change was 0.002. TXNL4B (UniProt Q9NX01): the log2 fold change is -0.002.

Regarding USP3 (UniProt Q9Y6I4), the log2 fold change was 0.085.

Regarding TRIM4 (UniProt Q9C037), the log2 fold change is -0.029. Take TMEM128 (UniProt Q5BJH2): the log2 fold change was -0.005.

Take VPS53 isoform 4 (UniProt Q5VIR6): the log2 fold change was 0.01. Consider VPS37A (UniProt Q8NEZ2), for which the log2 fold change is 0.019.

As for TUBA4A (UniProt P68366), the log2 fold change was 0.061. The figure for VDAC1 (UniProt P21796) is 0.025; for UBA52 (UniProt P62987) it is -0.107; for VPS28 (UniProt Q9UK41) it is 0.055. The figure for UNC119B (UniProt A6NIH7) is 0.241. In the case of TRMT61A (UniProt Q96FX7), the log2 fold change is -0.013. Take WNK1 isoform 7 (UniProt Q9H4A3): the log2 fold change is -0.006. On to TSPAN13 (UniProt O95857), for which the log2 fold change was 0.161. TTI2 (UniProt Q6NXR4): the log2 fold change was 0.024. Turning to TTC33 (UniProt Q6PID6), the log2 fold change is -0.059. For UTP3 (UniProt Q9NQZ2), the log2 fold change is -0.094. On to ULBP1 (UniProt Q9BZM6), for which the log2 fold change is -0.014. Take UBE3B (UniProt Q7Z3V4): the log2 fold change is -0.03. For VPS13B (UniProt Q7Z7G8), the log2 fold change was 0.06.

For the target TMEM70 (UniProt Q9BUB7), the log2 fold change was 0.051. Consider UBE4B isoform 4 (UniProt O95155), for which the log2 fold change was 0.001.

Regarding VPS72 isoform 2 (UniProt Q15906), the log2 fold change is 0.05.

UBIAD1 (UniProt Q9Y5Z9): the log2 fold change was 0.004. For TRIM44 (UniProt Q96DX7), the log2 fold change is 0.06. For UGDH (UniProt O60701), the log2 fold change is 0.028. As to TRABD (UniProt Q9H4I3), the log2 fold change was -0.005. Consider UBXN8 (UniProt O00124), for which the log2 fold change is 0.023. On to WEE1 (UniProt P30291), for which the log2 fold change is -0.304. Regarding UCHL5 isoform 3 (UniProt Q9Y5K5), the log2 fold change was 0.048. For UFM1 (UniProt P61960), the log2 fold change is 0.06. TSC2 (UniProt P49815): the log2 fold change was -0.076.

Turning to TMEM9B (UniProt Q9NQ34), the log2 fold change is 0.105. Consider VKORC1 (UniProt Q9BQB6), for which the log2 fold change is 0.001. The figure for TMEM179B (UniProt Q7Z7N9) is 0.011.
